This note sets out measurements from ChEMBL document CHEMBL2218924, “A broad activity screen in support of a chemogenomic map for kinase signalling research and drug discovery” (Biochem J, 2013).

Test [1] concerns the target Focal adhesion kinase 1 (Homo sapiens) (UniProt Q05397). Particulars: at 10 µM.
Test [2] has as its target Fibroblast growth factor receptor 1 (Homo sapiens) (UniProt P11362). The conditions noted are these: at 1 µM.
Test [3] has the same target. The conditions noted are these: at 10 µM.
The target in test [4] is Fibroblast growth factor receptor 4 (Homo sapiens) (UniProt P22455). The conditions noted are these: at 10 µM.
Chain of Fibroblast growth factor receptor 4 (Homo sapiens) (P22455 22-802 limits assumed): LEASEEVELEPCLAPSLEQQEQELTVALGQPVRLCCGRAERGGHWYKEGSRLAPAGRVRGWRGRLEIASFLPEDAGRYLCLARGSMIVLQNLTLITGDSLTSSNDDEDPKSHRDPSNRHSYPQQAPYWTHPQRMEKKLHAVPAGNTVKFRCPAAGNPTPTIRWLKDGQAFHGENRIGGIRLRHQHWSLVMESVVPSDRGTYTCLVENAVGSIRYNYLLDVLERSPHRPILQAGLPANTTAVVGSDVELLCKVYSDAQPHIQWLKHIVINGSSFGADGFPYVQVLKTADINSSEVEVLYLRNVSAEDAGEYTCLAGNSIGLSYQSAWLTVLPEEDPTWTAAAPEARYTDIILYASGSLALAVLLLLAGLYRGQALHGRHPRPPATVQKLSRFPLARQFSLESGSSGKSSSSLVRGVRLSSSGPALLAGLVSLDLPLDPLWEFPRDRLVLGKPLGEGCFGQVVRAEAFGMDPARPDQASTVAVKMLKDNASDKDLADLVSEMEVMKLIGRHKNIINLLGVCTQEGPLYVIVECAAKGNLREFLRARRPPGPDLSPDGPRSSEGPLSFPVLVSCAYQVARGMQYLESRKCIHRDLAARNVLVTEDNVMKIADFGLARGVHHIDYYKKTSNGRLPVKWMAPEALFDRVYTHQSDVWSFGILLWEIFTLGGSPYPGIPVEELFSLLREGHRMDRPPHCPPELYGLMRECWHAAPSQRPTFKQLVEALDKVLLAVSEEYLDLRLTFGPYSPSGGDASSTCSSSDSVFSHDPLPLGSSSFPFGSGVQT
Test [5] has as its target Tyrosine-protein kinase Fer (Homo sapiens) (UniProt P16591). The conditions noted are these: at 10 µM.
Test [6] concerns the target Tyrosine-protein kinase Fes/Fps (Homo sapiens) (UniProt P07332). Particulars: at 10 µM.
Test [7] has as its target Tyrosine-protein kinase Fgr (Homo sapiens) (UniProt P09769). The conditions noted are these: at 10 µM.
Test [8] has as its target Vascular endothelial growth factor receptor 1 (Homo sapiens) (UniProt P17948). The conditions noted are these: at 1 µM.
For test [9] the target is unchanged. Particulars: at 10 µM.
Test [10] concerns the target Receptor-type tyrosine-protein kinase FLT3 (Homo sapiens) (UniProt P36888). The conditions noted are these: at 1 µM.
The target is the same in test [11]. The conditions noted are these: at 10 µM.
Test [12] addresses Vascular endothelial growth factor receptor 3 (Homo sapiens) (UniProt P35916). Particulars: at 1 µM.
For test [13], the target named is Tyrosine-protein kinase Fes/Fps (Homo sapiens) (UniProt P07332). Particulars: at 1 µM.
Chain of Tyrosine-protein kinase Fes/Fps (Homo sapiens) (P07332 whole entry): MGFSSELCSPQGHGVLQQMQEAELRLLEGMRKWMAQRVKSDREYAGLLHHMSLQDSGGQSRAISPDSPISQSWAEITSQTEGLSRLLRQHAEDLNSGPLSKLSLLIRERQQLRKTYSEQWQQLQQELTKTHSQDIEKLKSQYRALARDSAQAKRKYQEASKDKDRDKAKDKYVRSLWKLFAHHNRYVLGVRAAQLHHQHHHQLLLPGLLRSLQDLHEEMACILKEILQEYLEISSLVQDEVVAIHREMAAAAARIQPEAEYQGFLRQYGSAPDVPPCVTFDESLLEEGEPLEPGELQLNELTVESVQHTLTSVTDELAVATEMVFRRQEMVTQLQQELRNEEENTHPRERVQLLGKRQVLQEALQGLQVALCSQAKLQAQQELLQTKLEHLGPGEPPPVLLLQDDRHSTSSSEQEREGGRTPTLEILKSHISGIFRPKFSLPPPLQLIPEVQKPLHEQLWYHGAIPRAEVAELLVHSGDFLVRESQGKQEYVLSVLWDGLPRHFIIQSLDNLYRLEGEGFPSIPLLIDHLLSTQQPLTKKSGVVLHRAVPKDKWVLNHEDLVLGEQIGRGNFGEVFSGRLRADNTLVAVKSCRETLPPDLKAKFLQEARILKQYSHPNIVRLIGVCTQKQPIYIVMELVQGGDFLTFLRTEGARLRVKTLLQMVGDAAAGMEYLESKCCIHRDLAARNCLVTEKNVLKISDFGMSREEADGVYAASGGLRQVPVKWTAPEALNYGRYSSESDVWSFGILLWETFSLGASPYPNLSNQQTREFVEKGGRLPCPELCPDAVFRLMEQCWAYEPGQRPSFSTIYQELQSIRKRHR
Test [14] concerns the target Fibroblast growth factor receptor 2 (Homo sapiens) (UniProt P21802). Particulars: at 1 µM.
For test [15] the target is unchanged. The conditions noted are these: at 10 µM.
In test [16] the target is Fibroblast growth factor receptor 3 (Homo sapiens) (UniProt P22607). Particulars: at 10 µM.
Chain of Fibroblast growth factor receptor 3 (Homo sapiens) (P22607 23-806 limits assumed): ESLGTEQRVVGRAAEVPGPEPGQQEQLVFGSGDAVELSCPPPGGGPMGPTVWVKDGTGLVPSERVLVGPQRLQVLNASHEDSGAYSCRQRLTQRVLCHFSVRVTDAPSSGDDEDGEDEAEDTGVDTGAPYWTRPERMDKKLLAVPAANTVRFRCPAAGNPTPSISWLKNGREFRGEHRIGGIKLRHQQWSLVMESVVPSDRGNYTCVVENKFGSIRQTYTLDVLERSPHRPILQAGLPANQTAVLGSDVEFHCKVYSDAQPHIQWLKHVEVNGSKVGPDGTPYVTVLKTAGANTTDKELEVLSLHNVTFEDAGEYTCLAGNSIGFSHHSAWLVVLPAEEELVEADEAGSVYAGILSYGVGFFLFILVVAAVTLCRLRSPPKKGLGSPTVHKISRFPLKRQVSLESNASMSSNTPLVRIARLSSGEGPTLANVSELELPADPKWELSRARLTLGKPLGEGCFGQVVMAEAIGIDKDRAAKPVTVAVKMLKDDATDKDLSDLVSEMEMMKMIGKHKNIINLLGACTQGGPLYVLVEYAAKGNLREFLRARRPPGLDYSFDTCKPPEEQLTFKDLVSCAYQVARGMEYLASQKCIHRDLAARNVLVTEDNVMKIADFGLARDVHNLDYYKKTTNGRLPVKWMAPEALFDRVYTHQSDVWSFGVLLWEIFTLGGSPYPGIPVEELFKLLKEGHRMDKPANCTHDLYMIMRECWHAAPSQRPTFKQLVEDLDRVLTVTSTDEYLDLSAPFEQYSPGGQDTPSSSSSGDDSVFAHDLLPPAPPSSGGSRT
In test [17] the target is Fibroblast growth factor receptor 4 (Homo sapiens) (UniProt P22455). The conditions noted are these: at 1 µM.
Test [18] has as its target Tyrosine-protein kinase Fer (Homo sapiens) (UniProt P16591). Particulars: at 1 µM.
The target in test [19] is Tyrosine-protein kinase Fgr (Homo sapiens) (UniProt P09769). The conditions noted are these: at 1 µM.
Chain of Tyrosine-protein kinase Fgr (Homo sapiens) (P09769 2-529 limits assumed): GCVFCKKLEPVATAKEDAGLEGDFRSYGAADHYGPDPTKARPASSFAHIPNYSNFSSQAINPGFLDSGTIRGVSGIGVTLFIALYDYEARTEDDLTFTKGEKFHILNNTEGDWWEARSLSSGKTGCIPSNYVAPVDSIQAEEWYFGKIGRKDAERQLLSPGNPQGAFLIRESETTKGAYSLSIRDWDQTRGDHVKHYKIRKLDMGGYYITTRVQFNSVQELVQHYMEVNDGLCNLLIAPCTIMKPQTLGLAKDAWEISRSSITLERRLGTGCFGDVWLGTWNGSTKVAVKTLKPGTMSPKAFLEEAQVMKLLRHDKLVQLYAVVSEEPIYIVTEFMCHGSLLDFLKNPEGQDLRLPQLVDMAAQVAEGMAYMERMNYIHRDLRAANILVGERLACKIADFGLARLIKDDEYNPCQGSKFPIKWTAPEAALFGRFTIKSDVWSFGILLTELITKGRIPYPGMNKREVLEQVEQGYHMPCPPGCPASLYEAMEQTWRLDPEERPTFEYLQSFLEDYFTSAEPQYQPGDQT
Test [20] addresses Fibroblast growth factor receptor 3 (Homo sapiens) (UniProt P22607). Particulars: at 1 µM.

Chain of Fibroblast growth factor receptor 1 (Homo sapiens) (P11362 22-822 limits assumed): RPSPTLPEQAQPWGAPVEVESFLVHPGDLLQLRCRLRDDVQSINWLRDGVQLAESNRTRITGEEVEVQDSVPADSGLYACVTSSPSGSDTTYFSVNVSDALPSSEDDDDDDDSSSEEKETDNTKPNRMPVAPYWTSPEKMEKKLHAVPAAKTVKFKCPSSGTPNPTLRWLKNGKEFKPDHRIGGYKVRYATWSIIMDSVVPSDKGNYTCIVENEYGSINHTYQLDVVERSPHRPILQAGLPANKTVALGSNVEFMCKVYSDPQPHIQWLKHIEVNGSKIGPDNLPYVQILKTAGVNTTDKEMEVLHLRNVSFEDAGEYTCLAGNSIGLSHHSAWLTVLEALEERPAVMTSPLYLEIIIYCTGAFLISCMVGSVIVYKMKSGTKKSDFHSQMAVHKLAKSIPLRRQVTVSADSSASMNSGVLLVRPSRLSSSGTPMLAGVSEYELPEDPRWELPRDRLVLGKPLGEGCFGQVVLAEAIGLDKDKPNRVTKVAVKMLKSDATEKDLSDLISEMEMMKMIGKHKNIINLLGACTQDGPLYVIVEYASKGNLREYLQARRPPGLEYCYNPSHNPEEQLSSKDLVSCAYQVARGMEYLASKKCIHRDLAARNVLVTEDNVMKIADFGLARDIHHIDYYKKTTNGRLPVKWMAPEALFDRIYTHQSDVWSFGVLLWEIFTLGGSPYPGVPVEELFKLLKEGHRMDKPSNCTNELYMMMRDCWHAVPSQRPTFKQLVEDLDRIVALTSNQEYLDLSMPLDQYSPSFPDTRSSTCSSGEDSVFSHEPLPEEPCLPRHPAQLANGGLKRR
Chain of Tyrosine-protein kinase Fer (Homo sapiens) (P16591 whole entry, looked up): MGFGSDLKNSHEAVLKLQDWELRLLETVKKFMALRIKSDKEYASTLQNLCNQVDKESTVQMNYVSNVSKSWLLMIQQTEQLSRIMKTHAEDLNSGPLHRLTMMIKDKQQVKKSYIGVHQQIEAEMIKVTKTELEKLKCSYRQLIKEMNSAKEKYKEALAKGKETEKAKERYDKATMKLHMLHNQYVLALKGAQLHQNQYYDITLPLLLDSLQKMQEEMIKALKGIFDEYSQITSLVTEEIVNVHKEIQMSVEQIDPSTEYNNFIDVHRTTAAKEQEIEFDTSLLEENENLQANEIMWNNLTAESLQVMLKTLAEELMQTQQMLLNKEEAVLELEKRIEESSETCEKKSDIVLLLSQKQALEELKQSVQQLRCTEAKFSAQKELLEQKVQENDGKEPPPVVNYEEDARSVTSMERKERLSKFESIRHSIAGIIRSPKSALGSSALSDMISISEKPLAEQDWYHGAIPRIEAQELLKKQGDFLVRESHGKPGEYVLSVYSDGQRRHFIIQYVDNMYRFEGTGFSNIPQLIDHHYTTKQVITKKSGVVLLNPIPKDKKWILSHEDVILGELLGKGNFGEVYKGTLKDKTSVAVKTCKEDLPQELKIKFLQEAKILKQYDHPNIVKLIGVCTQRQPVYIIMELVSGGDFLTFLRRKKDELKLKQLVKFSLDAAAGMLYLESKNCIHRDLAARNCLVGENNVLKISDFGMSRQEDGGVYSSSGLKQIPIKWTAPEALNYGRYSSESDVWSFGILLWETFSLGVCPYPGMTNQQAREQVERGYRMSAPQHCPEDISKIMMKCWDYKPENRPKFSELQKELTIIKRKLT

As for `O=c1cc(N2CCNCC2)oc2c(-c3ccccc3)cccc12`, the residual activity (usually the signal under treatment as a percentage of the control signal) came out at 88% in test [1]; 105% in test [2]; 84% in test [3]; 67% in test [4]; 95% in test [5]; 89% in [6]. Also, the residual activity was found to be 90% in [7]; 88% in test [8]; 95% in test [9]; 78% in test [10]; 81% in test [11]; 96% in test [12].

Turning to `CC(C)N(CCC(=O)c1ccc2ccccc2c1)Cc1ccccc1`, the residual activity in test [1] worked out at 85%; in test [2] it was 125%; in [5], 87%; in [11], 82%.

With `NC(=O)c1cccc(-c2cc(Nc3ccc(OC(F)(F)F)cc3)ncn2)c1`, the residual activity amounted to 95% in test [1]; 96% in test [2]; 92% in test [3]; 125% in test [13]; 99% in test [6]; 97% in test [10]. The residual activity in test [11] is 93%; in test [12], 90%.

In the case of `CCCCc1c(-c2ccc(OC)cc2)[nH]c2nccnc12`, the residual activity amounted to 49% in test [1]; 46% in [2]; 46% in [3]; 88% in test [14]; 60% in [15]; 114% in test [16]. Also, the residual activity in test [17] came out at 109%; in [4], 91%; in test [18], 84%; in [5] it was 91%; in test [13] it was 34%; in test [6], 51%. Moreover, the residual activity came out at 61% in [19]; 78% in test [7]; 44% in test [8]; 32% in test [9]; 27% in test [10]; 30% in [11]. For the same compound, the residual activity in test [12] turned out to be 6%.

On to `CCN(CC)CCNC(=O)c1c(C)[nH]c(/C=C2\C(=O)Nc3ccc(Cl)cc32)c1C`, for which the residual activity was 4% in [1]; 7% in [2]; 1% in test [3]; 14% in test [14]; 3% in test [15]; 8% in test [20]. Also, the residual activity in [16] is 1%; in [18], 79%; in test [5], 14%; in test [13], 14%; in test [6], 2%; in test [19], 8%. For the same compound, the residual activity in test [7] is 2%; in [8] it was 5%; in [9], 0%; in test [10], 1%; in test [11], -1%; in test [12] it was 0%.

Take `Cc1cc(C)c(/C=C2\C(=O)Nc3ccccc32)[nH]1`: the residual activity in test [1] came to 9%; in [2], 65%; in test [3], 13%; in test [20], 80%; in [16], 68%; in test [17], 124%. Besides, the residual activity turned out to be 100% in test [18]; 55% in [5]; 53% in test [19]; 30% in test [7]; 3% in test [8]; 0% in test [9]. Also, the figures for the residual activity in [10], in test [11] and in test [12] were 1%, 0% and 1%, respectively.

Regarding `O=C(NC(NC(=S)Nc1ccc(F)c([N+](=O)[O-])c1)C(Cl)(Cl)Cl)C(c1ccccc1)c1ccccc1` (stereo unspecified), the residual activity is 59% in test [3]; 73% in [15]; 83% in test [4]; 103% in test [5]; 99% in test [10]; 82% in [11]. The residual activity in [12] is 93%.

As to `COc1ccc(CNC(=O)Nc2ncc([N+](=O)[O-])s2)cc1`, the residual activity in test [2] came to 102%; in test [3] it was 77%; in test [14], 100%; in test [15] it was 78%; in test [20], 112%; in test [16] it was 113%. Also, the residual activity in test [19] is 31%; in test [7], 28%; in test [8], 74%; in test [9], 49%; in test [12] it was 59%.

Consider `O=C(Nc1nc2ccccc2n1CCN1CCOCC1)c1cccc([N+](=O)[O-])c1`, for which the residual activity in test [1] came to 87%; in test [17], 114%; in test [13], 101%; in test [6], 74%; in test [19], 102%; in test [10], 38%. Besides, the values for the residual activity in test [11] and in [12] were 29% and 36%, respectively.

For the compound `COc1ccc(COc2ccc(Cc3cnc(N)nc3N)cc2OC)cc1`, the residual activity in test [2] came out at 112%; in test [14] it was 112%; in test [15], 76%; in test [17], 131%.

Take `COc1ccc(Cl)cc1NC(=O)Nc1cc(C)nc2ccccc12`: the residual activity stood at 64% in [1]; 94% in [6]; 99% in [19]; 82% in test [7]; 96% in test [8]; 91% in [9].

For `CC(C)(C)c1nc2c3ccc(F)cc3c3c(=O)[nH]ccc3c2[nH]1`, the residual activity turned out to be 9% in [1]; 119% in [17]; 67% in [18]; 27% in test [5]; 45% in test [10]; 26% in test [11]. For the same compound, the residual activity in test [12] stood at 28%.

In the case of `N#C/C(=C\c1ccc(O)c(O)c1)C(=O)NCc1ccccc1`, the residual activity in test [14] turned out to be 103%; in test [15], 120%; in [13], 124%; in test [6], 76%; in [7], 82%.

As for `CC(C)[C@H](CO)Nc1nc(Nc2cc(N)cc(Cl)c2)c2ncn(C(C)C)c2n1`, the residual activity in test [1] was 3%; in test [14], 84%; in [15], 22%; in [20], 92%; in [16], 20%; in test [4], 88%. Further, the residual activity in test [18] came to 88%; in [5] it was 23%; in test [13] it was 57%; in test [6], 12%; in [19], 33%; in test [7], 3%. Besides, the residual activity in [10] stood at 12%; in test [11], 2%; in test [12] it was 11%.

With `CSc1nc(-c2ccc(F)cc2)c(-c2ccnc(NC(C)c3ccccc3)c2)[nH]1` (stereo unspecified), the residual activity turned out to be 126% in test [2]; 53% in test [3]; 87% in test [14]; 68% in test [15]; 78% in test [16]; 78% in test [4]. Besides, the residual activity was 102% in [13]; 87% in [6]; 84% in test [19]; 71% in test [7]; 80% in test [9]; 86% in [10]. For the same compound, the residual activity in [11] was 83%; in [12], 97%.

With `O=C(CCCc1ccc(-c2ccccc2F)cc1)Nc1ccc(O)cc1`, the residual activity amounted to 112% in test [1]; 99% in test [14]; 99% in test [15]; 109% in test [18]; 91% in [5]; 107% in test [13]. The residual activity in [6] was 100%; in test [19], 93%; in test [7] it was 92%; in test [8] it was 109%; in test [9], 100%; in test [10], 101%. Besides, the figures for the residual activity in test [11] and in test [12] were 87% and 101%, respectively.

For the compound `CN([C@@H](Cc1ccc(OS(=O)(=O)c2cccc3cnccc23)cc1)C(=O)N1CCN(c2ccccc2)CC1)S(=O)(=O)c1cccc2cnccc12`, the values for the residual activity in test [3], in test [16] and in test [11] were 58%, 58% and 76%, respectively.

Take `O=c1c(-c2ccc(F)cc2)c(-c2ccncc2)[nH]n1-c1ccc(Cl)cc1`: the residual activity amounted to 127% in test [2]; 40% in test [3]; 123% in test [20]; 65% in test [7]; 100% in test [8]; 50% in test [9].

For `O=c1cc(N2CCOCC2)oc2c(-c3ccccc3)cccc12`, the residual activity amounted to 81% in [3]; 101% in test [20]; 73% in [16]; 70% in test [4]; 101% in test [18].

Regarding `O=C1Cc2c([nH]c3ccc([N+](=O)[O-])cc23)-c2ccccc2N1`, the residual activity was 74% in test [2]; 59% in test [3]; 125% in [20]; 109% in test [16]; 112% in [17]; 102% in [4]. For the same compound, the residual activity in test [13] came to 35%; in test [6] it was 43%; in test [19], 40%; in test [7] it was 48%; in test [8], 49%; in [9], 24%. Also, the residual activity in test [10] worked out at 30%; in test [11], 20%; in test [12] it was 29%.
